Molecules are shown by their SMILES. “And” between values parts separate entries of the source, which are not always exact repeats. Equal values may be shown once. ± gives the standard deviation of the averaged measurements.
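Further: viability read as CCK-8 absorbance at 450 nm in cells co-exposed to the GPX4 inhibitor RSL3, relative to a 0.01% DMSO vehicle control.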

The experiment relates to HT-1080. Description: relative cell viability with RSL3 co-treatment (fraction of control); higher = stronger protection from RSL3-induced ferroptosis (higher viability). As to conditions: 10 µM.
For the molecule `O=c1ccc2ccc(O)c(O)c2o1` [Daphnetin], the relative cell viability came to 0.85 ± 0.017.
For the molecule `COc1ncc(-c2cc(-c3ncc(CN4C[C@@H](C)O[C@@H](C)C4)o3)c3cn[nH]c3c2)cc1NS(C)(=O)=O`, the relative cell viability is 0.563 ± 0.051.
With `O=C(NC1CCNCC1)c1n[nH]cc1NC(=O)c1c(Cl)cccc1Cl`, the relative cell viability was 0.56 ± 0.18.
The figure for `CO[C@H]1C[C@@H]2CC[C@@H](C)[C@@](O)(O2)C(=O)C(=O)N2CCCC[C@H]2C(=O)O[C@H]([C@H](C)C[C@@H]2CC[C@@H](OC(=O)C(C)(CO)CO)[C@H](OC)C2)CC(=O)[C@H](C)/C=C(\C)[C@@H](O)[C@@H](OC)C(=O)[C@H](C)C[C@H](C)/C=C/C=C/C=C/1C` is 0.367 ± 0.11; for `CC[C@@](C)(Nc1ccnc(-c2c[nH]c3ncccc23)n1)C(=O)NCC(F)(F)F` [Decernotinib (VX-509)] it is 0.823 ± 0.042.
Take `CCc1nc(-c2cccc(C)c2)c(-c2ccnc(NC(=O)c3ccccc3)c2)s1`: the relative cell viability was 0.783 ± 0.1.
In the case of `Clc1ccc(C2(c3ccc(-c4cn[nH]c4)cc3)CCNCC2)cc1`, the relative cell viability was determined as 0.373 ± 0.068.
For the molecule `CCC(=O)Nc1cccc(Oc2nc(Nc3ccc(N4CCN(C)CC4)cc3OC)ncc2Cl)c1`, the relative cell viability was 0.803 ± 0.097.
The figure for `COc1cc(Nc2c(C#N)cnc3cc(OCCCN4CCN(C)CC4)c(OC)cc23)c(Cl)cc1Cl` [Bosutinib (SKI-606)] is 0.867 ± 0.035; for `O=C(Nc1ccc(OC(F)(F)F)cc1)c1sccc1NCc1ccnc2ccccc12` it is 0.57 ± 0.095; for `c1cncc(CN2CCC(n3ncc4c(N5CCOCC5)nc(-c5ccc6[nH]ccc6c5)nc43)CC2)c1` it is 0.347 ± 0.13.
On to `NC(=O)Nc1sc(-c2ccc(F)cc2)cc1C(N)=O`, for which the relative cell viability is 0.87 ± 0.046.
The figure for `COc1cc2nccc(Oc3ccc(NC(=O)C4(C(=O)Nc5ccc(F)cc5)CC4)cc3)c2cc1OC` is 0.7 ± 0.21; for `CCc1cccc(CC)c1NC(=O)N1Cc2[nH]nc(NC(=O)c3ccc(N4CCN(C)CC4)cc3)c2C1` it is 0.53 ± 0.087; for `CC(C)[C@H](CO)Nc1nc(Nc2cccc(Cl)c2)c2ncn(C(C)C)c2n1` [Purvalanol A] it is 0.65 ± 0.09.
Consider `C1=N/C2=N/c3ccc(OCCN4CCCC4)c(c3)COC/C=C/COCc3cccc(c3)C(=C1)N2` [Pacritinib (SB1518)], for which the relative cell viability is 0.467 ± 0.096.
For `COc1cc(F)c(F)c(Nc2ccc(I)cc2F)c1NS(=O)(=O)C1(C[C@H](O)CO)CC1` [Refametinib (RDEA119, Bay 86-9766)], the relative cell viability turned out to be 0.92 ± 0.01.
On to `COc1cc2c(c(OC)c1OC)-c1c(cc3c(c1OC)OCO3)CC(C)C(C)C2` (stereo not given) [Schisandrin B (Sch B)], for which the relative cell viability is 1.01 ± 0.17.
With `Cc1cnc(-c2cnc(NCCNc3ccc(C#N)cn3)nc2-c2ccc(Cl)cc2Cl)[nH]1`, the relative cell viability is 0.55 and 0.457.
As for `CN1CCN(c2ccc(-c3ccncc3-c3cc(F)c(O)c(F)c3)cc2)CC1`, the relative cell viability is 0.48 ± 0.25.
Take `Cc1cc(CS(=O)(=O)c2ccccc2)cc(OCc2ccc(CN3CCC[C@@H]3CO)cc2)c1`: the relative cell viability came out at 0.723 ± 0.12.
With `C[C@@H]1CN(CC(=O)Nc2ccc3c(c2)Cc2cccc(-c4cc(=O)cc(N5CCOCC5)o4)c2S3)C[C@H](C)O1`, the relative cell viability was 0.46 ± 0.11.
As to `COc1cc(N2CCC(N3CCN(C)CC3)CC2)ccc1Nc1ncnc(Nc2ccccc2S(=O)(=O)C(C)C)n1`, the relative cell viability is 0.807 ± 0.023.
Turning to `N#Cc1c(NC(=O)c2cccc3ccccc23)sc2c1CCCC2` [JNK Inhibitor IX], the relative cell viability is 0.573 ± 0.049.
As for `COCC(=O)NC/C=C/c1ccc2ncnc(Nc3ccc(Oc4ccc(C)nc4)c(C)c3)c2c1`, the relative cell viability is 0.647 ± 0.095.
For the molecule `CCOc1cc(N2CCC(O)CC2)ccc1Nc1ncc2c(n1)N(C)c1ccccc1C(=O)N2C`, the relative cell viability stood at 0.793 ± 0.015.
In the case of `CCOC(=O)c1cnc2ccc(-c3cncc(NS(=O)(=O)c4ccccc4)c3)cn12`, the relative cell viability amounted to 0.717 ± 0.09.
As for `Cc1nc(Nc2n[nH]c3c2CN(C(=O)N[C@H](CN(C)C)c2ccccc2)C3(C)C)c2sccc2n1`, the relative cell viability turned out to be 0.557 ± 0.032.
The value for `COc1ccc(-c2ccc3ncc4c(c3c2)n(-c2ccc(N3CCNCC3)c(C(F)(F)F)c2)c(=O)n4C)cn1` was 0.29 ± 0.087; that for `C[C@@H](Oc1cc(-c2cnn(C3CCNCC3)c2)cnc1N)c1c(Cl)ccc(F)c1Cl` was 0.7 ± 0.026.
The value for `CC(C)(O)CNc1ncc(-c2ccnc(Nc3ccnc(Cl)c3)n2)c(CC2CC2)n1` was 0.503 ± 0.031; that for `CC(=O)Nc1nc(C)c(-c2ccc(Cl)c(S(=O)(=O)NCCO)c2)s1` was 0.603 ± 0.057.
As for `O=C(NC(NC(=S)Nc1ccc(F)c([N+](=O)[O-])c1)C(Cl)(Cl)Cl)C(c1ccccc1)c1ccccc1` (stereo not given), the relative cell viability turned out to be 0.62 ± 0.095.
For the molecule `C=CC(=O)Nc1cccc(Oc2nc(Nc3ccc(N4CCN(C)CC4)cc3)nc3ccsc23)c1`, the relative cell viability came out at 0.55 ± 0.082.
The figure for `Cc1c(NC(=O)c2ccc(C(C)(C)C)cc2)cccc1-c1cn(C)c(=O)c(Nc2ccc(C(=O)N3CCOCC3)cc2)n1` is 0.647 ± 0.1.

These data come from the supplement of paper PMC9588786.
